The source of these data is PubChem BioAssay (EPA / NIEHS).

What is called AC50 is the concentration at which the activity in the assay is half-maximal.

Active and inactive are the calls of the source. The calls were made as follows: active = hit-call score of the fitted dose curve at least 0.9, where 1 is the maximum; inactive = score below 0.9.

What all share (conditions): mRNA level, 48 h; actives raise or lower the signal
Read-out in one test: CYP2C9 (gene 1559)
The test is described as follows: LTEA_HepaRG_CYP2C9: Life Technologies and Expression Analysis (LTEA) Assay for CYP2C9 using HepaRG (AID 2283484). In a few lines:
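HepaRG, 48 h dosing, 8-pt half-log series, top 100 uM, 0.5% DMSO vehicle. Read-out: CYP2C9 transcript by TaqMan qRT-PCR, housekeeping-normalized (ACTB/GAPDH/POLR2A). Gain or loss fitted vs DMSO baseline.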

Read-out in a further test: CYP4A11 (gene 1579)
Description: LTEA_HepaRG_CYP4A11: Life Technologies and Expression Analysis (LTEA) Assay for CYP4A11 using HepaRG (AID 2283486). In a few lines:
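HepaRG, 48 h chem exposure, 8 conc (100 uM top, half-log), 0.5% DMSO vehicle; qRT-PCR readout, housekeeping-gene normalized; bidirectional curve fit vs DMSO baseline.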

Read-out in test [1]: Cytochrome P450 3A4 (Homo sapiens) (UniProt P08684)
The test is described as follows: LTEA_HepaRG_CYP3A4: Life Technologies and Expression Analysis (LTEA) Assay for CYP3A4 using HepaRG (AID 2283487). An outline of the steps: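 Differentiated HepaRG cells in serum-free induction medium exposed in duplicate for 48 h to 8 half-log concentrations up to 100 uM in 0.5% DMSO. CYP3A4 mRNA measured by qRT-PCR normalized to ACTB, GAPDH and POLR2A; bidirectional fit versus DMSO.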

Read-out in test [2]: DNA damage-inducible transcript 3 (DDIT3), DDIT3 (gene 1649)
Description: LTEA_HepaRG_DDIT3: Life Technologies and Expression Analysis (LTEA) Assay for DNA damage-inducible transcript 3 (DDIT3) using HepaRG (AID 2283488). An outline of the steps: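 Eight-point concentration-response (100 uM highest, half-log dilutions) in HepaRG, 48 h, duplicate wells. Endpoint: qRT-PCR mRNA, normalized (ACTB, GAPDH, POLR2A), bidirectional fitting with DMSO as baseline.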

Read-out in test [3]: Pro-epidermal growth factor (Homo sapiens) (UniProt P01133)
The test is described as follows: LTEA_HepaRG_EGF: Life Technologies and Expression Analysis (LTEA) Assay for Epidermal growth factor (EGF) using HepaRG (AID 2283489). An outline of the steps: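 HepaRG, 48 h dosing, 100 uM top, half-log x8, 0.5% DMSO. Readout: TaqMan qRT-PCR (Fluidigm array), housekeeping-normalized. Gain or loss of signal fit vs DMSO.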

Read-out in test [4]: Early growth response protein 1 (EGR1) transcription factor, EGR1 (gene 1958)
The test is described as follows: LTEA_HepaRG_EGR1: Life Technologies and Expression Analysis (LTEA) Assay for Early growth response protein 1 (EGR1) transcription factor using HepaRG (AID 2283490). An outline of the steps: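 HepaRG, 48 h exposure, 8-pt half-log series from 100 uM, 0.5% DMSO vehicle; EGR1 transcript by TaqMan qRT-PCR (Fluidigm array), housekeeping-normalized; bidirectional fit relative to DMSO baseline.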

Read-out in test [5]: Ezrin (EZR), EZR (gene 7430)
The test is described as follows: LTEA_HepaRG_EZR: Life Technologies and Expression Analysis (LTEA) Assay for Ezrin (EZR) using HepaRG (AID 2283491). An outline of the steps:
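Differentiated human HepaRG cells, 48 h after plating, were exposed in serum-free induction medium for 48 hours to eight half-log concentrations up to 100 uM in 0.5% DMSO. EZR mRNA was measured by TaqMan qRT-PCR, normalized to ACTB, GAPDH and POLR2A, and fitted bidirectionally against DMSO.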

Read-out in test [6]: Cytochrome P450 3A7 (Homo sapiens) (UniProt P24462)
The test is described as follows: LTEA_HepaRG_CYP3A7: Life Technologies and Expression Analysis (LTEA) Assay for CYP3A7 using HepaRG (AID 2283492). In a few lines:
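Human HepaRG liver cells, 48 h post-plating, switched to serum-free induction medium and exposed in duplicate for 48 h. Dosing: 100 uM top, half-log dilutions, 8 points, 0.5% DMSO vehicle. Read-out: CYP3A7 mRNA, gain or loss fitted against DMSO baseline.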

Read-out in another test: CYP3A5 (gene 1577)
Description: LTEA_HepaRG_CYP3A5: Life Technologies and Expression Analysis (LTEA) Assay for CYP3A5 using HepaRG (AID 2283493). In a few lines:
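Readout was CYP3A5 mRNA by qRT-PCR. HepaRG cultures were exposed for 48 h in serum-free induction medium to chemicals at up to 100 uM, and responses were fitted in both directions relative to DMSO vehicle.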

Read-out in the next test: CYP2E1 (gene 1571)
The test is described as follows: LTEA_HepaRG_CYP2E1: Life Technologies and Expression Analysis (LTEA) Assay for CYP2E1 using HepaRG (AID 2283485). An outline of the steps: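 Assay uses 48 h exposure of HepaRG hepatic cells, eight concentrations to 100 uM. Expression of CYP2E1 is quantified by TaqMan qRT-PCR with ACTB, GAPDH and POLR2A normalization; curves fitted in both directions relative to vehicle.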

Cytochrome P450 3A7 (Homo sapiens), sequence (P24462 whole entry, looked up): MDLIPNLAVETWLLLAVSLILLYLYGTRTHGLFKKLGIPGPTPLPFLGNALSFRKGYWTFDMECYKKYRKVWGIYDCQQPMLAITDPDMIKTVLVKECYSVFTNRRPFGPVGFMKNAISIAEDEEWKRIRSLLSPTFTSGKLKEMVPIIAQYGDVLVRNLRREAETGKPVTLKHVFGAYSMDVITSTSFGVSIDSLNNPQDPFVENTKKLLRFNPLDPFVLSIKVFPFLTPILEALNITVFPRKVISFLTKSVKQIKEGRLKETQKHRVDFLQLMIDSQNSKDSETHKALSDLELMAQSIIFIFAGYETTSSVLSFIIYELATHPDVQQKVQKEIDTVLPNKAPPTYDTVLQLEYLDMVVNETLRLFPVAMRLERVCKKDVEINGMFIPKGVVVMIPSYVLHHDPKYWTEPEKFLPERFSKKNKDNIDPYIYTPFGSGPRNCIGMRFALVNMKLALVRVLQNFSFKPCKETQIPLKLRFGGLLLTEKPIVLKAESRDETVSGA
Cytochrome P450 3A4 (Homo sapiens), sequence (P08684 whole entry, looked up): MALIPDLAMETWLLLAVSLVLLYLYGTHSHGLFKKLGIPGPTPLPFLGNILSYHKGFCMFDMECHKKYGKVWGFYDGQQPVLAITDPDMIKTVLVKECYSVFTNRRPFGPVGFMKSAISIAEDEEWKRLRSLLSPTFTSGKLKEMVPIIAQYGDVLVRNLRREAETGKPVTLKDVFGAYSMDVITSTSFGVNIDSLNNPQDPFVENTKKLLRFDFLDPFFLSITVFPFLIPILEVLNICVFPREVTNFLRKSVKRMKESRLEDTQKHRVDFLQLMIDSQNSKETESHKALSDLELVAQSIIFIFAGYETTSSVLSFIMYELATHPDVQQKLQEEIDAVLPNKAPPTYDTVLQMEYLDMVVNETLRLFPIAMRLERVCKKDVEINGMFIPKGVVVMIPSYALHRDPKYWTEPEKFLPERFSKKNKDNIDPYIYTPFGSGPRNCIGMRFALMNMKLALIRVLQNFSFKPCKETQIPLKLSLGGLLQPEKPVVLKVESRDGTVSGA

For the compound `ClC(Cl)(Cl)c1ccccc1`, the result (in the test with CYP2C9 (gene 1559); in the test with CYP4A11 (gene 1579); in [1]; in test [2]; in test [3]; in test [4]) was inactive. The result (in test [5]; in [6]; with CYP3A5 (gene 1577)) was inactive.
Regarding `[N-]=[N+]=[N-]`, the AC50 is 78.6 µM (active) with CYP2C9 (gene 1559), 70.6 µM (active) with CYP4A11 (gene 1579), 76.4 µM (active) in test [2] and 50 µM (active) in test [5]. In addition, the compound was classed as inactive (in test [1]; in test [3]; in test [4]; in test [6]; with CYP3A5 (gene 1577)).
With `CCN(CC)c1ccccc1`, the call (in the test with CYP2C9 (gene 1559); with CYP4A11 (gene 1579); in test [1]; in test [2]; in test [3]; in test [4]) was inactive. Also, the result (in test [5]; in test [6]; in the test with CYP3A5 (gene 1577)) was inactive.
As for `CCOc1ccc(C(C)(C)COCc2cccc(Oc3ccccc3)c2)cc1`, the result (with CYP2C9 (gene 1559); in [2]; in [4]; in test [5]; with CYP3A5 (gene 1577)) was inactive. For the same compound, the AC50 is 61.5 µM (active) in the test with CYP4A11 (gene 1579), 4.91 µM (active) in [1], 15 µM (active) in test [3] and 1.64 µM (active) in [6].
Regarding `CSC(C)(C)C=NO`, the result (with CYP2C9 (gene 1559); with CYP4A11 (gene 1579); in test [1]; in test [2]; in test [3]; in test [4]) was inactive. Also, the result (in [5]; in test [6]; in the test with CYP3A5 (gene 1577)) was inactive.
`CCC(C)(C)c1ccc(O)cc1`: the compound was called inactive (with CYP2C9 (gene 1559); with CYP4A11 (gene 1579); in test [1]; in test [2]; in test [3]; in test [4]). Also, the call (in [5]; in test [6]; in the test with CYP3A5 (gene 1577)) was inactive.
Take `CCOC(=O)c1ccccc1C(=O)OCC`: the result (with CYP2C9 (gene 1559); in the test with CYP4A11 (gene 1579); in test [1]; in [2]; in [3]; in test [4]) was inactive. In addition, the compound was classed as inactive (in test [5]; in test [6]; in the test with CYP3A5 (gene 1577)).
On to `Nc1cc2c3c(c1)C(c1ccccc1)=N[C@@H](NC(=O)c1cccnc1)C(=O)N3CC2`, for which the compound was classed as inactive (in the test with CYP2C9 (gene 1559); in test [2]; in test [3]; in test [4]; in test [5]; with CYP3A5 (gene 1577)). The AC50 was 50 µM (active) with CYP4A11 (gene 1579), 7.78 µM (active) in test [1] and 5.11 µM (active) in test [6].
Turning to `CCCCCCCc1ccc(O)cc1`, the outcome (with CYP2C9 (gene 1559); with CYP4A11 (gene 1579); in [1]; in [2]; in test [3]; in test [4]) was inactive. In addition, the result (in [5]; in test [6]; with CYP3A5 (gene 1577)) was inactive.
Turning to `CCCCN(CCCC)SN(C)C(=O)Oc1cccc2c1OC(C)(C)C2`, the call (with CYP2C9 (gene 1559); with CYP4A11 (gene 1579); in [2]; in test [3]; in test [4]; in [5]) was inactive. The compound was called inactive in the test with CYP3A5 (gene 1577). Moreover, the results for the AC50 in test [1] and in test [6] were 8.27 µM (active) and 4.49 µM (active), respectively.
Regarding `ClC1=C(Cl)C2(Cl)C3C(Cl)C(Cl)CC3C1(Cl)C2(Cl)Cl` (stereo not drawn), the compound was classed as inactive (with CYP2C9 (gene 1559); in test [4]; in test [5]; in test [6]; in the test with CYP3A5 (gene 1577)). The concentration at half-maximal activity (AC50) with CYP4A11 (gene 1579) is 24.6 µM (active); in [1], 4.39 µM (active); in [2] it was 82.1 µM (active); in [3], 18.4 µM (active).
`CCOP(=S)(Oc1ccc([N+](=O)[O-])cc1)c1ccccc1` (stereo not drawn): the outcome (with CYP2C9 (gene 1559); in [2]; in [4]; in test [5]) was inactive. Also, the AC50 in the test with CYP4A11 (gene 1579) is 10.8 µM (active); in [1], 4.84 µM (active); in test [3] it was 21.4 µM (active); in test [6], 2.87 µM (active).
Regarding `CCCCc1ccccc1`, the outcome (in the test with CYP2C9 (gene 1559); in the test with CYP4A11 (gene 1579); in [1]; in test [2]; in test [3]; in test [4]) was inactive. Moreover, the result (in [5]; in test [6]; in the test with CYP3A5 (gene 1577)) was inactive.
Take `O=C(O)C(Cl)Cl`: the result (with CYP2C9 (gene 1559); in the test with CYP4A11 (gene 1579); in test [1]; in test [2]; in [3]; in test [4]) was inactive. The compound was classed as inactive (in test [5]; in test [6]; with CYP3A5 (gene 1577)).
For `c1cc2c3c(cccc3c1)CC2`, the compound was called inactive (with CYP2C9 (gene 1559); with CYP4A11 (gene 1579); in test [1]; in [2]; in [3]; in [4]). Moreover, the compound was called inactive (in [5]; in [6]; with CYP3A5 (gene 1577)).
For `CCCN(CCC)c1c([N+](=O)[O-])cc(C(C)C)cc1[N+](=O)[O-]`, the half-maximal activity concentration (AC50) with CYP2C9 (gene 1559) is 12.7 µM (active); with CYP2E1 (gene 1571), 67 µM (active); with CYP4A11 (gene 1579), 81.2 µM (active); in test [3] it was 29 µM (active). In addition, the call (in test [2]; in test [4]; in [5]; in test [6]; with CYP3A5 (gene 1577)) was inactive.
Turning to `O=[N+]([O-])c1ccc(Cl)c(Cl)c1`, the compound was classed as inactive (with CYP2C9 (gene 1559); with CYP4A11 (gene 1579); in test [1]; in [2]; in test [3]; in [4]). Besides, the compound was called inactive (in test [5]; in [6]; with CYP3A5 (gene 1577)).
On to `Nc1ccc2ccccc2c1`, for which the outcome (with CYP2C9 (gene 1559); in the test with CYP4A11 (gene 1579); in test [1]; in test [2]; in test [3]; in test [4]) was inactive. The compound was classed as inactive (in test [5]; in test [6]; with CYP3A5 (gene 1577)).
With `ClC(Cl)c1ccccc1`, the compound was called inactive (with CYP2C9 (gene 1559); with CYP4A11 (gene 1579); in test [1]; in test [2]; in test [3]; in test [4]). Also, the outcome (in test [5]; in test [6]; with CYP3A5 (gene 1577)) was inactive.
As to `CCOS(=O)(=O)OCC`, the outcome (with CYP2C9 (gene 1559); in the test with CYP4A11 (gene 1579); in [1]; in test [2]; in test [3]; in test [4]) was inactive. Further, the call (in test [5]; in test [6]; with CYP3A5 (gene 1577)) was inactive.
Consider `CCOP(=S)(OCC)SCSCC`, for which the result (with CYP2C9 (gene 1559); with CYP4A11 (gene 1579); in test [2]; in [3]; in [4]; in test [5]) was inactive. Besides, the outcome (in test [6]; with CYP3A5 (gene 1577)) was inactive. The concentration at half-maximal activity (AC50) in test [1] was 13.9 µM (active).
